Results on one sequence are retold here after article PMC7862700, “An all-to-all approach to the identification of sequence-specific readers for epigenetic DNA modifications on cytosine”.

Experiment in all cases: DAPPL (digital affinity profiling via proximity ligation, sequencing); 10 mM Tris-HCl pH 7.5, 50 mM NaCl, 1 mM DTT, 4% glycerol, room temperature, 30 min; GST-TFs on glutathione beads, 16-mer random dsDNA library, 0.1% formaldehyde crosslink after washing; high values mean tight binding
The target in one experiment is T1, FLI1 (Homo sapiens, UniProt Q01543 1-452).
T1 sequence: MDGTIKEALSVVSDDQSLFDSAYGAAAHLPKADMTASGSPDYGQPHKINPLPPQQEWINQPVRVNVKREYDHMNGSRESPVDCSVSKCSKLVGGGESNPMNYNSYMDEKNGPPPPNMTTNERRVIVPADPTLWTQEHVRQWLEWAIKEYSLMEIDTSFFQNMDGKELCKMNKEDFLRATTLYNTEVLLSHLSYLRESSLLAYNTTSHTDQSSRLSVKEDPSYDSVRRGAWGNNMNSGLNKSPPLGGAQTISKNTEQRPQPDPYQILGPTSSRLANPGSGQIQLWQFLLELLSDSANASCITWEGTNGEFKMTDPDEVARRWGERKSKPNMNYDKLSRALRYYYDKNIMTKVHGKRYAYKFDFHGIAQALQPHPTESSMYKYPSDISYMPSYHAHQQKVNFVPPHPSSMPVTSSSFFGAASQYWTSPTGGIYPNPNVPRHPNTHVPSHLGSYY
The following applies: protein: recombinant; tags: N-terminal GST; dsDNA, one strand shown. A digest of the protocol:
(§1)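 Yeast served to express human transcription factors as GST fusions, which were then captured on glutathione beads and labelled with DNA barcodes. Pooled with a tag-only sample, they were incubated with 200 nmole of a 16-mer random double-stranded DNA library for 30 min at room temperature in Tris/NaCl/DTT/glycerol buffer, washed, crosslinked with 0.1% formaldehyde, ligated by proximity, amplified by PCR and sequenced. Dividing each hexamer's read frequency for a factor by its frequency for the tag-only sample gives the binding signal.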

A further experiment deals with T2, ELK1 (Homo sapiens, UniProt P19419 1-428).
T2 sequence: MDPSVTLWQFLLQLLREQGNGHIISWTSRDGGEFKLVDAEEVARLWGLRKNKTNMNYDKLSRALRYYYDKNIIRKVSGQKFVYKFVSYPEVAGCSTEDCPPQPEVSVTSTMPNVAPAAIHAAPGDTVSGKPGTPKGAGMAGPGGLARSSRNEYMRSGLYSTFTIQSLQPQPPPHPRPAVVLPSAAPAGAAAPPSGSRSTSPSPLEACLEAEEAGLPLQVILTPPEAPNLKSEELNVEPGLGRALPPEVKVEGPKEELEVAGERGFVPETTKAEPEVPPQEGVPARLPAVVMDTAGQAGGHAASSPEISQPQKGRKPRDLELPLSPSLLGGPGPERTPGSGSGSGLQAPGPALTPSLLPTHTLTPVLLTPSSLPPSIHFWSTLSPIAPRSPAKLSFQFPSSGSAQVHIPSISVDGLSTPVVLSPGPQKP
The following applies: protein: recombinant; tags: N-terminal GST; dsDNA, one strand shown. A digest of the protocol:
as §1

The next experiment addresses T3, GABPA (Homo sapiens, UniProt Q06546 1-454).
T3 sequence: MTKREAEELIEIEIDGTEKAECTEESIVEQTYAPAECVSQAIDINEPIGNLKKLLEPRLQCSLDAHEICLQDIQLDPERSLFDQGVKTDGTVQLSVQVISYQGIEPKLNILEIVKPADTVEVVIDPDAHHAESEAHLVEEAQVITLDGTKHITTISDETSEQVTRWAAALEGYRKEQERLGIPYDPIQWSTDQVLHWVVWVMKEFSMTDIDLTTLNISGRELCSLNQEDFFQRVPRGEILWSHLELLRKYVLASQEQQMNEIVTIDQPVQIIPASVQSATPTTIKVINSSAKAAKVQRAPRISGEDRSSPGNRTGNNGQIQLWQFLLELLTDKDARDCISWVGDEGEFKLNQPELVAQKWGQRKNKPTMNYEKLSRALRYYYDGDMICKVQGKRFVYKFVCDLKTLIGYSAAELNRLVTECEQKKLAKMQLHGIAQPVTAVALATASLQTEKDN
The following applies: protein: recombinant; tags: N-terminal GST; dsDNA, one strand shown. Put shortly:
as §1

A further experiment addresses T4, ERG (Homo sapiens, UniProt P11308 1-479).
T4 sequence: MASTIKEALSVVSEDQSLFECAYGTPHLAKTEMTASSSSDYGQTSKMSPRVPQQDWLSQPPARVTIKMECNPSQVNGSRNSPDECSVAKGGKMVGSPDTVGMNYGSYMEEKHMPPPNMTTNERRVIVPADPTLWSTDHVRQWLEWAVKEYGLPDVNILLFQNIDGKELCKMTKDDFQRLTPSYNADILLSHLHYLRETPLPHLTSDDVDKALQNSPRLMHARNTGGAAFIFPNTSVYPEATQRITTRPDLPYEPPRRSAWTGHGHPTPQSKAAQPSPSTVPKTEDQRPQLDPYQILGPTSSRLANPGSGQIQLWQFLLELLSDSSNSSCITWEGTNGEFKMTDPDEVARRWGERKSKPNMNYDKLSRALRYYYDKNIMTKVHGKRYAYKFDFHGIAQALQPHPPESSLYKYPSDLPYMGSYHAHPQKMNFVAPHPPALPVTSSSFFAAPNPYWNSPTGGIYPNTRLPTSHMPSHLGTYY
The following applies: protein: recombinant; tags: N-terminal GST; dsDNA, one strand shown. A digest of the protocol:
as §1

The next experiment has as its target ELF1 (Homo sapiens, UniProt P32519 1-619). The following applies: protein: recombinant; tags: N-terminal GST; dsDNA, one strand shown. Put shortly: as §1
The target of another experiment is T5, EHF (Homo sapiens, UniProt Q9NZC4 1-300).
T5 sequence: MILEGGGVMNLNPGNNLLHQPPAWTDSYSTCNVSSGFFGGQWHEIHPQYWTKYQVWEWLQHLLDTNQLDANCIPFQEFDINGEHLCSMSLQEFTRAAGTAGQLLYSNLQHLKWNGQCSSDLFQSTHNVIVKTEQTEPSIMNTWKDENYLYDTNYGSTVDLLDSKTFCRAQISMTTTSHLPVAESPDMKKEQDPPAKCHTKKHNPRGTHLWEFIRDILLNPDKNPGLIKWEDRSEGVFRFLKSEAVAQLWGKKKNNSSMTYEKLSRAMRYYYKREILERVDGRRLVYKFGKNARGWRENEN
The following applies: protein: recombinant; tags: N-terminal GST; dsDNA, one strand shown. A digest of the protocol:
as §1

The next experiment concerns the target SPI1 (Homo sapiens, UniProt P17947 1-270). The following applies: protein: recombinant; tags: N-terminal GST; dsDNA, one strand shown. A digest of the protocol: as §1
The target of another experiment is SPIB (Homo sapiens, UniProt Q01892 1-262). The conditions noted are these: protein: recombinant; tags: N-terminal GST; dsDNA, one strand shown. Put shortly: as §1
Chain of SPIB (Q01892 whole entry): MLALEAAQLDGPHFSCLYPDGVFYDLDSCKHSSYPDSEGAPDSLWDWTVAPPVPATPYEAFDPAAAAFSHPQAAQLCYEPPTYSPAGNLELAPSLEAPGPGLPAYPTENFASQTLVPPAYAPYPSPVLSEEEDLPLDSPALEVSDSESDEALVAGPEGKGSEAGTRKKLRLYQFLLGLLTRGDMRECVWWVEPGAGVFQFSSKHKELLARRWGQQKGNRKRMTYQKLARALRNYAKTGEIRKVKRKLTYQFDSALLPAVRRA
The next experiment concerns the target T6, ELK3 (Homo sapiens, UniProt P41970 1-407).
T6 sequence: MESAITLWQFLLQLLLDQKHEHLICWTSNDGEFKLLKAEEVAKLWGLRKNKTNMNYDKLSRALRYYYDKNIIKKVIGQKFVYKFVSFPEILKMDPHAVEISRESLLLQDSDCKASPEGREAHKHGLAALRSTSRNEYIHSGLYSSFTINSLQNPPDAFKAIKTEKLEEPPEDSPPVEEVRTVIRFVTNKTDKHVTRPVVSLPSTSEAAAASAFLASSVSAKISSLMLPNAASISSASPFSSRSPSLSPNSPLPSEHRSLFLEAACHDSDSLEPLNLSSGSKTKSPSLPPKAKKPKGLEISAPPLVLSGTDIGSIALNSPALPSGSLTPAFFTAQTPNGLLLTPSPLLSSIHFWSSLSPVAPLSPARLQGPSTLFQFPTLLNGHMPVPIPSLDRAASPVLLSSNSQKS
The following applies: protein: recombinant; tags: N-terminal GST; dsDNA, one strand shown. Put shortly: as §1

The target of the next experiment is T7, FEV (Homo sapiens, UniProt Q99581 1-238).
T7 sequence: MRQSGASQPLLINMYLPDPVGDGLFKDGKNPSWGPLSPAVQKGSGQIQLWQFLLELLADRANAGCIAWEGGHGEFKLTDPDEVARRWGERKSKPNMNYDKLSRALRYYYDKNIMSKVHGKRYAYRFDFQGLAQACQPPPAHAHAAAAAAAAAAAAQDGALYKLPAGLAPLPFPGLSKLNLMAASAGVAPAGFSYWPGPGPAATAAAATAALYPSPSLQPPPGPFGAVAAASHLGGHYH
The conditions noted are these: protein: recombinant; tags: N-terminal GST; dsDNA, one strand shown. Put shortly: as §1

The target of the next experiment is ETV5 (Homo sapiens, UniProt P41161 1-510). The conditions noted are these: protein: recombinant; tags: N-terminal GST; dsDNA, one strand shown. Put shortly: as §1
Chain of ETV5 (P41161 whole entry): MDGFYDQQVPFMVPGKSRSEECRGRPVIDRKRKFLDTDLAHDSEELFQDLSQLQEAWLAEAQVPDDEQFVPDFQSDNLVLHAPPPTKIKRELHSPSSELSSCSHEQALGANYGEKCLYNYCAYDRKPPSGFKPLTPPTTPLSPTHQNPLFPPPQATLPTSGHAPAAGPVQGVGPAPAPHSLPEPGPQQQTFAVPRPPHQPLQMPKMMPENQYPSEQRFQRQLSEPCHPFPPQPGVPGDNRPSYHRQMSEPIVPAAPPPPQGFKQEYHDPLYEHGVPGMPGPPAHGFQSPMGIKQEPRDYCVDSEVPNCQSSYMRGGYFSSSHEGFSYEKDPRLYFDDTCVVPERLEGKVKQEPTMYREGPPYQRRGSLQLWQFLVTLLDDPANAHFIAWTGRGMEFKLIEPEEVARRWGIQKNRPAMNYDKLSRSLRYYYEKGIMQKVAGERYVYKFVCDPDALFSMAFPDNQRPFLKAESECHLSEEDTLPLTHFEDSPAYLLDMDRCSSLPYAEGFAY
A further experiment deals with HSF1 (Homo sapiens, UniProt Q00613 1-529). The conditions noted are these: protein: recombinant; tags: N-terminal GST; chain copies: 3; dsDNA, one strand shown. Put shortly: as §1
Chain of HSF1 (Q00613 whole entry): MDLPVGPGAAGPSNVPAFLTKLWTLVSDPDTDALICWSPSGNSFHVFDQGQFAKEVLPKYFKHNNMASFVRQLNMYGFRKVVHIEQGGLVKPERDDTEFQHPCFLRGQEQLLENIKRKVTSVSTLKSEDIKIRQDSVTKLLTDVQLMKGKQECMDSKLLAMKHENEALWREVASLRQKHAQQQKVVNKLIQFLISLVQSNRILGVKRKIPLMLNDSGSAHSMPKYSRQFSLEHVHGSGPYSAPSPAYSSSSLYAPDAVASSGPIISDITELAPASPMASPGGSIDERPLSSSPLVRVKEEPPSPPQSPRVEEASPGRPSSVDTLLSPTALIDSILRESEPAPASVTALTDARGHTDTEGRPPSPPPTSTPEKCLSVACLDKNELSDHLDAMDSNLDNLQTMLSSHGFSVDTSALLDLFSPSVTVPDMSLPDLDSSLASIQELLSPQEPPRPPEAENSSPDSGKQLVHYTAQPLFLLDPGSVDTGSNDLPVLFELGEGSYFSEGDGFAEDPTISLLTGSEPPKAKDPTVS
In a further experiment the target is T8, SPIC (Homo sapiens, UniProt Q8N5J4 1-248).
T8 sequence: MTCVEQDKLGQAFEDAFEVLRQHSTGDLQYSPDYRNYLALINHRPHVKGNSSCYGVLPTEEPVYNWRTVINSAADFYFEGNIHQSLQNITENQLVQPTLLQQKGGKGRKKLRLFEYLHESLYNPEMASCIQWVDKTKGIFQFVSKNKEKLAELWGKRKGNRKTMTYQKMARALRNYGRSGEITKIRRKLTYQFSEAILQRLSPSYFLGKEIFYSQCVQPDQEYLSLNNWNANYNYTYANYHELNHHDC
The conditions noted are these: protein: recombinant; tags: N-terminal GST; dsDNA, one strand shown. A digest of the protocol: as §1

The target in a further experiment is ELF4 (Homo sapiens, UniProt Q99607 1-663). The following applies: protein: recombinant; tags: N-terminal GST; dsDNA, one strand shown. Put shortly:
as §1

In the next experiment the target is T9, ELK4 (Homo sapiens, UniProt P28324-2 1-405).
T9 sequence: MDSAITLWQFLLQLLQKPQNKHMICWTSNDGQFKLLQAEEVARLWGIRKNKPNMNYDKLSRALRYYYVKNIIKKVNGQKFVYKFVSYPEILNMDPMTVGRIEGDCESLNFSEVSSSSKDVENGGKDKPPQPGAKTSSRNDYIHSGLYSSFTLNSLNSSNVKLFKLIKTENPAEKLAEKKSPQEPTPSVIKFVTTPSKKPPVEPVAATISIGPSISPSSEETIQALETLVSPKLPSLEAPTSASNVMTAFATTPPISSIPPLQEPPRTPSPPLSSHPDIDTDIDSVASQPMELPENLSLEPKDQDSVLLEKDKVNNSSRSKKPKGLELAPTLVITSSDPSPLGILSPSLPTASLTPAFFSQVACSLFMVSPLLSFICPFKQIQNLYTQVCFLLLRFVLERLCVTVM
The following applies: protein: recombinant; tags: N-terminal GST; dsDNA, one strand shown. Put shortly: as §1

The target in a further experiment is T10, ETV2 (Homo sapiens, UniProt O00321 1-342).
T10 sequence: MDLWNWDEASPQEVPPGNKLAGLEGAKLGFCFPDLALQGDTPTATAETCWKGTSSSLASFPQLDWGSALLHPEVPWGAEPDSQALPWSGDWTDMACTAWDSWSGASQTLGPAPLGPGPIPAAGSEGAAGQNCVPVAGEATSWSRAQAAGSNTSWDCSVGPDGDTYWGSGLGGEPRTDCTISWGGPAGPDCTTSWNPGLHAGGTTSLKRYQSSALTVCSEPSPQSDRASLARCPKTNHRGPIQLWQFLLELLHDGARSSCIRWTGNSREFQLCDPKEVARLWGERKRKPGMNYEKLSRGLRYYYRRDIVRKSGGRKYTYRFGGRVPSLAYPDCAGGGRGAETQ
The conditions noted are these: protein: recombinant; tags: N-terminal GST; dsDNA, one strand shown. Put shortly: as §1

Another experiment has as its target ETV1 (Homo sapiens, UniProt P50549 1-477). The following applies: protein: recombinant; tags: N-terminal GST; dsDNA, one strand shown. A digest of the protocol: as §1

Chain of ELF4 (Q99607 whole entry): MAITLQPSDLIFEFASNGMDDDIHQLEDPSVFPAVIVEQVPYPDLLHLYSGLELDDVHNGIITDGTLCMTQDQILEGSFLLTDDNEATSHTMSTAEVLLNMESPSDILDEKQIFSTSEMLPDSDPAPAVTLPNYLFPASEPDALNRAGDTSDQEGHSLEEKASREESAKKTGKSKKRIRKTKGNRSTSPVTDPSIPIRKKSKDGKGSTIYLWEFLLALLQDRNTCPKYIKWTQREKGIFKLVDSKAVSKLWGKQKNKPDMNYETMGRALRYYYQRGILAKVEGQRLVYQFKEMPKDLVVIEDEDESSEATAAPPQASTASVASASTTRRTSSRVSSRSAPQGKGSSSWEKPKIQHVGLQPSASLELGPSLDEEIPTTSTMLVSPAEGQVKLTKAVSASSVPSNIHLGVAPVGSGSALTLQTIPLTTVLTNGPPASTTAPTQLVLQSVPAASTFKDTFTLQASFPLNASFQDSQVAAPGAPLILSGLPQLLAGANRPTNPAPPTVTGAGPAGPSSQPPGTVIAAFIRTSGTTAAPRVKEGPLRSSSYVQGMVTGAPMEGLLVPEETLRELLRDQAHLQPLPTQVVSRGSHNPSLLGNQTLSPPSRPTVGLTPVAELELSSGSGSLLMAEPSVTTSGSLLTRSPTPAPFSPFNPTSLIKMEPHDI
Chain of ELF1 (P32519 whole entry): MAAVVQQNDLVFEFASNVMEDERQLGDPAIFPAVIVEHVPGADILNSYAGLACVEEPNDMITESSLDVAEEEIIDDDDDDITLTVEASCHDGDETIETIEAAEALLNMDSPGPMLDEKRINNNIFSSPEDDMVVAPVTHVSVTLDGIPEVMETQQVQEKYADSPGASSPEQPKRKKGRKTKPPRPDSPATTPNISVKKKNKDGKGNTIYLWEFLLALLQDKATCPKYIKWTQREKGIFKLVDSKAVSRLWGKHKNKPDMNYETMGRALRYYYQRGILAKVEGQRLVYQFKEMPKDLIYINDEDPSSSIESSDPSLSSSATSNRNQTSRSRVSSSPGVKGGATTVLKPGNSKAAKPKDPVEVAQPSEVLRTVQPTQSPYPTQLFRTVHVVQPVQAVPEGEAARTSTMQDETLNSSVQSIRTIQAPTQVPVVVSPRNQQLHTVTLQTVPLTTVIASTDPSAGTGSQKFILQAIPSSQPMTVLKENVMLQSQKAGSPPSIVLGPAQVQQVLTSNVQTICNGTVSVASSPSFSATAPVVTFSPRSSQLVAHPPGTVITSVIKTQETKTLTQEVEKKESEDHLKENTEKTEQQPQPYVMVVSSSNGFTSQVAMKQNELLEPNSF
Chain of ETV1 (P50549 whole entry): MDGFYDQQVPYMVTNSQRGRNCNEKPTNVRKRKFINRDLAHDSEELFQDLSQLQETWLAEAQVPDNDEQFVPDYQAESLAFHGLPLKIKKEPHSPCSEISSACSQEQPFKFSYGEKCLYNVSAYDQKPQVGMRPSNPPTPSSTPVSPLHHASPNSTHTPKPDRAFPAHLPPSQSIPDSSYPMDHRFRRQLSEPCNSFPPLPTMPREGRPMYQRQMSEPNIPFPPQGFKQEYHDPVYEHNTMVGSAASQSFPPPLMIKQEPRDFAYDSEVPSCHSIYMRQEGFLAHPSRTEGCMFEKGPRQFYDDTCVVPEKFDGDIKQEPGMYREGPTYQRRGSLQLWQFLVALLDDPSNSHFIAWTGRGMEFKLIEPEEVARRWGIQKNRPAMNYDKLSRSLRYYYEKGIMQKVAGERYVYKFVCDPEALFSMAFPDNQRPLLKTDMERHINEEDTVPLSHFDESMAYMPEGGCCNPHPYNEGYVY

In the case of TTCACA, the binding signal in the experiment with FLI1 is 1.27 fold enrichment (6-mer frequency, TF over GST control); in the experiment with ELK1, 1.17 fold enrichment (6-mer frequency, TF over GST control); with GABPA, 1.23 fold enrichment (6-mer frequency, TF over GST control); with ERG it was 1.18 fold enrichment (6-mer frequency, TF over GST control); in the experiment with ELF1, 1.16 fold enrichment (6-mer frequency, TF over GST control); with EHF, 1.2 fold enrichment (6-mer frequency, TF over GST control). In addition, the binding signal with SPI1 is 1.08 fold enrichment (6-mer frequency, TF over GST control); with SPIB, 1.25 fold enrichment (6-mer frequency, TF over GST control); with ELK3 it was 1.26 fold enrichment (6-mer frequency, TF over GST control); in the experiment with FEV it was 1.17 fold enrichment (6-mer frequency, TF over GST control); in the experiment with ETV5 it was 1.16 fold enrichment (6-mer frequency, TF over GST control); in the experiment with HSF1 it was 1.04 fold enrichment (6-mer frequency, TF over GST control). Besides, the binding signal is 1.08 fold enrichment (6-mer frequency, TF over GST control) in the experiment with SPIC; 1.17 fold enrichment (6-mer frequency, TF over GST control) in the experiment with ELF4; 1.28 fold enrichment (6-mer frequency, TF over GST control) in the experiment with ELK4; 1.28 fold enrichment (6-mer frequency, TF over GST control) with ETV2; 1.25 fold enrichment (6-mer frequency, TF over GST control) in the experiment with ETV1.
